This note sets out measurements from PubChem BioAssay (NCI).

Each structure is given as a SMILES string. The panel holds about 79,000 compounds, 15% with a hit somewhere; the sample as a whole holds those more often. Values without a mark were called inactive. Active and inactive are the calls of the source. No stated cut-off is given here; in the data, active means growth inhibition above about 70%; inactive means the rest.

This assay can be described thus: NCI Yeast Anticancer Drug Screen. Data for the rad14 strain (AID 159).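 Further: 0% = growth of vehicle-treated control cultures.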 The settings on record: S. cerevisiae rad14 strain growth inhibition, active compounds read high. The procedure:
Growth inhibition of yeast strains with defined genetic alterations is measured as a screen for potential anti-cancer activity. Selected strains with alterations in DNA damage repair or cell cycle control were exposed to compounds and growth inhibition was measured relative to vehicle treated controls. The strain used in this assay is rad14

`Oc1ccc2c(c1)C(O)CCCC2` (stereo not given): the growth inhibition is 5% (at 1.2 µM); 13% (at 3.7 µM); 23% (at 11.0 µM); 43% (at 33.0 µM); 95% (active) (at 100.0 µM).

For the compound `Cc1c(C)c(C)c(CSC(=N)N)c(C)c1C`, the growth inhibition reads like this: (at 1.2 µM) -31%; (at 3.7 µM) -27%; (at 11.0 µM) -12%; (at 33.0 µM) 85% (active); (at 100.0 µM) 98% (active).

Consider `O=C(O)c1cc2ccccc2c2c1C(=O)c1ccccc1-2`, for which the growth inhibition reads like this: (at 1.2 µM) 8%; (at 3.7 µM) 21%; (at 11.0 µM) 43%; (at 33.0 µM) 94% (active); (at 100.0 µM) 95% (active).

As for `O=C(O)C1CC(c2ccccc2)=NN1c1ccccc1` (stereo not given), the growth inhibition is -19% (at 1.2 µM); -15% (at 3.7 µM); -18% (at 11.0 µM); 28% (at 33.0 µM); 97% (active) (at 100.0 µM).

In the case of `CCN(CC)Cc1cc(Nc2c3ccccc3nc3c2[nH]c2ccccc23)cc(CN(CC)CC)c1O`, the growth inhibition runs as follows: (at 1.2 µM) -1%; (at 3.7 µM) -3%; (at 11.0 µM) -1%; (at 33.0 µM) 2%; (at 100.0 µM) 8%.

In the case of `COC(=O)NC1C(C)OC(OC2C/C=C(/C)C3C=CC4C(OC5CC(OC6CC(O)C(OC7CC(O)C(OC)C(C)O7)C(C)O6)C(O)C(C)O5)C(C)CC(C)C4C3(C)/C(O)=C3\C(=O)OC4(CC(C)C(CO)=CC4/C=C\2C)C3=O)CC1(C)[N+](=O)[O-]` (stereo not given), the growth inhibition (at 1.2 µM) was 13%; the growth inhibition (at 3.7 µM) is 19%; the growth inhibition (at 11.0 µM) is 14%; the growth inhibition (at 33.0 µM) is 16%; the growth inhibition (at 100.0 µM) was 13%.

Consider `CCCCCCN(CCCCCC)CC(O)c1ccnc2ccc(OC)cc12` (stereo not given), for which the growth inhibition reads like this: (at 1.2 µM) -2%; (at 3.7 µM) -3%; (at 11.0 µM) -4%; (at 33.0 µM) -5%; (at 100.0 µM) 63%.

For the compound `COC1CCC(O)C(/C=C/[N+](=O)[O-])C1` (stereo not given), the growth inhibition was 7% (at 1.2 µM); 42% (at 3.7 µM); 99% (active) (at 11.0 µM); 99% (active) (at 33.0 µM); 99% (active) (at 100.0 µM).
